Experimental data: PubChem BioAssay AID1861 (The Scripps Research Institute Molecular Screening Center, 2009)
Several values for one entry are separate records, joined by “and”; a condition that tells them apart may be missing. Equal values may be shown once. Hit rate of the full screen: of about 290,000 compounds, about 3,100 (1.1%) were called active. Rule as the data show it: active = inhibition above about 16% (passing the limit was not always enough); inactive = the rest. The list comes from a sample in which actives are over-represented; it also holds similar structures and randomly drawn compounds. More than one record can exist for a structure, and the calls need not agree. Where a SMILES comes first, the peptide text is derived from it. [ ]: non-standard residue; d: D form. The star is where a group is joined. ξ: configuration not given here. Cbz = O=C(OCc1ccccc1)*; ξL = CC(C)CC(N)C(=O)O; ξP = O=C(O)C1CCCN1

target: Neuropeptides B/W receptor type 1 (Homo sapiens) (UniProt P48145); experiment: GPR7 receptor antagonists, primary screen, cell-based, fluorescence, single concentration (AID 1861); conditions: GPR7-expressing cells, fluorescence antagonist assay; at 4.4 µM; stronger effect = higher value;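 also: cells stimulated with the agonist NPW; 0% = agonist with vehicle and 100% = vehicle without agonist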
Sequence (P48145 whole entry, looked up): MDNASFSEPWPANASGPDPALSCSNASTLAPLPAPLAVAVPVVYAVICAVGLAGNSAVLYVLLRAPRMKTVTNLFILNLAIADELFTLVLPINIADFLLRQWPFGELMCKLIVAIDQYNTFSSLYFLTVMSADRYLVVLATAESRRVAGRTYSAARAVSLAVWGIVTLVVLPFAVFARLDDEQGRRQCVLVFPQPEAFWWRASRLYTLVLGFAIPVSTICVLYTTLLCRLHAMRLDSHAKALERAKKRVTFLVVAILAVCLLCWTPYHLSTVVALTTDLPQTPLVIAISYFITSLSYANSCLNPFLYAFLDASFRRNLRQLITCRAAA

Row | SMILES | inhibition
1 | CCOc1ccc(C(CC(=O)O)NC(=O)Cc2ccccc2)cc1OC (configuration not stated) | -15.8% (inactive)
2 | COc1ccccc1CNC(=O)COc1ccc(C)nc1[N+](=O)[O-] | 25.7% (active)
3 | c1ccc2c(c1)CCc1snnc1-2 | -15.5% (inactive)
4 | COC(=O)c1ccc(NC(=O)c2ccccc2NS(=O)(=O)c2ccccc2)cc1 | 17.3% (inactive)
5 | O=C(NCc1ccco1)/C(=C/c1ccco1)NC(=O)c1ccccc1 | -4.86% (inactive)
6 | CCNC(=S)N(CCN(CC)CC)Cc1cc2cc3c(cc2[nH]c1=O)OCCO3 | -10.2% (inactive)
7 | COc1ccc(S(=O)(=O)Nc2cccnc2)c(Cl)c1Cl | 4.69% (inactive)
8 | Cc1ccc(N2C(=O)C3C4C=CC(CC4)C3C2=O)cc1Cl (configuration not stated) | -5.89% (inactive)
9 | COc1cc(OC)c(OC)cc1/C=N/Nc1ncnc2c1[nH]c1ccc(C)cc12 | -19.8% (inactive)
10 | COc1ccc(OC)c(C(c2nnnn2C(C)(C)C)N2CCc3ccccc3C2)c1 (configuration not stated) | 24% (active)
11 | C=CCC1(CC=C)CCCN1C(=O)c1cc(COc2ccc(-n3cncn3)cc2)on1 | 29.1% (active)
12 | O=C(NC(=S)NC1CCCCC1)c1ccc(Cl)cc1 | -18.6% (inactive)
13 | O=C(CN1C(=O)S/C(=C\c2ccccc2F)C1=O)NCCCn1ccnc1 | -12% (inactive)
14 | CCC(=O)c1ccc(N2CCN(C(=O)c3cc([N+](=O)[O-])ccc3F)CC2)c(F)c1 | 8.34% (inactive)
15 | Cn1nccc1C(=O)N1CCCC(C(=O)c2ccc(Oc3ccccc3)cc2)C1 (configuration not stated) | -11.3% (inactive)
16 | CC1CCN(S(=O)(=O)c2ccc(S(=O)(=O)NCc3cccnc3)cc2)CC1 | -1.72% (inactive)
17 | COc1ccc(C2CC(=O)NC(=O)C2)cc1 | 23% (inactive)
18 | O=C(NCCc1ccccn1)c1cccnc1Oc1ccc(Cl)cc1 | -10.8% (inactive)
19 | Cc1ccc(C(=O)C[n+]2cc(-c3ccccc3)n3c2CCCCC3)cc1 | 16.2% (inactive) and 28.1% (active)

Row | SMILES | inhibition
20 | CCN1CCN(c2ccc([N+](=O)[O-])cc2C(=O)c2ccc(Cl)cc2)CC1 | 32.3% (active)
21 | Cn1c2ccc(F)cc2c2nnc(NN)nc21 | -11.3% (inactive)
22 | O=C(Nc1cccc2ccccc12)c1onc2c1CCCC2 | -5.72% (inactive)
23 | O=C(Nc1ccc(-c2ccc3nncn3n2)cc1)C1CCCCC1 | -11.2% (inactive)
24 | N=c1c2c(-c3ccccc3)c(-c3ccccc3)oc2ncn1Cc1ccco1 | -7.33% (inactive)
25 | COc1cccc2cc(C(N)=O)/c(=N\NC(=O)c3ccccc3)oc12 | 20.9% (inactive)
26 | Brc1ccccc1CN1CCC(Cc2ccccc2)CC1 | -13.6% (inactive)
27 | CCSc1nsc(NC(=O)Nc2ccccc2OC)n1 | 0.35% (inactive)
28 | CC1(C)CC(N2CCN(C(c3ccccc3)c3ccccc3)CC2)=CC(=[N+]2CCCCC2)C1 | 66% (active)
29 | Cc1ccccc1NC(=O)CCNS(=O)(=O)c1ccc2[nH]c(=O)oc2c1 | -12.7% (inactive)
30 | O=C(COc1ccc(S(=O)(=O)Nc2cccc(C(F)(F)F)c2)cc1)N1CCOCC1 | 26.6% (active)
31 | CC(C)NC(=O)C(c1ccc(F)cc1)N(C(=O)CCC(=O)Nc1ccccn1)c1ccccc1F (configuration not stated) | -14.6% (inactive)
32 | COc1cccc(NC(=O)c2ccc(Cn3cc([N+](=O)[O-])cn3)o2)c1 | -2.16% (inactive)
33 | Cc1ccc(S(=O)(=O)N2CCC(C(=O)N[C@@H](C)C(=O)NCc3ccco3)CC2)cc1 | 2.63% (inactive)
34 | COc1ccc(C(=O)CSc2nnc(COc3ccccc3)n2Cc2ccco2)cc1 | 42.3% (active)
35 | COc1cc(OC)c(-n2cc(-c3ccc(Cl)cc3)[nH]c2=O)cc1Cl | 64.5% (active)
36 | COc1ccc(-c2cn(-c3ccc(OC)cc3)c(=S)[nH]2)cc1 | 10.2% (inactive)
37 | S=C(NCCC1=CCCCC1)Nc1ccccc1 | 8.55% (inactive)
38 | NC(=O)COc1ccccc1C(=O)NC12CC3CC(CC(C3)C1)C2 | -4.36% (inactive)

Row | SMILES | inhibition
39 | CN1CCN(c2ccc(S(=O)(=O)N3CCCCC3)cc2NC(=O)Cc2ccccc2F)CC1 | 1.52% (inactive)
40 | O=C(COC(=O)c1ccccc1SCC(=O)NC1CCCCC1)NC1CCCCC1 | 4.41% (inactive)
41 | Cc1nn(CC(=O)NCC2CCCO2)c(=O)c2cc3ccccc3n12 (configuration not stated) | 2.04% (inactive)
42 | COc1cc(CNC2CCCCC2)c(Br)cc1OC1CCCC1 | -7.35% (inactive)
43 | Cc1ccc(NS(=O)(=O)c2ccc(-c3ccc(=O)[nH]n3)o2)c(C)c1 | -0.17% (inactive)
44 | COc1cccc(CNS(=O)(=O)c2ccc3c(c2)CC(C)N3C(=O)C2CCC2)c1 (configuration not stated) | 17.9% (inactive)
45 | CC1C=CCC2C(=O)N(c3cccc(C(=O)N4CCCCCC4)c3)C(=O)C12 (configuration not stated) | 3.08% (inactive)
46 | COc1cc(C2NC(=O)NC(c3ccccc3)=C2C(C)=O)c(Br)cc1OCC(N)=O (configuration not stated) | -18.1% (inactive)
47 | Cc1ccc(F)c(NC(=O)CCOc2ccccc2C)c1 | -9.71% (inactive)
48 | CCOCCCn1c(SCC(=O)Nc2cc(OC)ccc2OC)nc2ccccc2c1=O | -10.2% (inactive)
49 | CCN(CC)CCCNC(=O)c1c(O)c2cc(F)cc3c2n(c1=O)C(C)CC3 (configuration not stated) | 4.5% (inactive)
50 | CN(CC(=O)Nc1ccccc1C(F)(F)F)C(=O)Cc1ccccc1F | -10.8% (inactive)
51 | O=C(NCc1cccc(CNC(=O)Nc2cccc(O)c2)c1)Nc1cccc(O)c1 | -9.18% (inactive)
52 | COc1ccc(N(CC(=O)Nc2cc(OC)ccc2OC)S(=O)(=O)c2c(C)noc2C)cc1 | -4.71% (inactive)
53 | COc1ccc(S(=O)(=O)Nc2ccc(S(=O)(=O)N3CCCCC3)cc2)cc1OC | -7.42% (inactive)
54 | CC(=O)NNC(=O)c1csc(Cc2c(Cl)sc3ccc(Cl)cc23)n1 | 0.26% (inactive)
55 | CC(C)CC(NC(=O)C1CCCN1C(=O)[C@@H](C)NC(=O)OCc1ccccc1)C(=O)NCC(N)=O (some centres not stated) (Cbz-[dA][ξP][ξL]G-NH2) | 2.31% (inactive)
56 | COC(=O)CN1C(=O)C(C)(C)Oc2ccc(C(=O)Nc3cccc(OC)c3)cc21 | -8.64% (inactive)
57 | Cc1ccc(-c2nc(SCC(=O)Nc3ccccc3OC(F)F)c3c(C)c(C(=O)O)sc3n2)cc1 | 29.8% (active)
